Results reported in PubChem BioAssay (Tox21).
Where “and” joins values, the source holds several entries; their conditions need not be identical. Identical values can stand only once. Inconclusive results are not listed. A structure can be active in one record and inactive in another. Calls of active or inactive are those of the source. Unless noted, calls follow the shape of the dose curve; as a rule, active = well fitted curve in the direction sought with a large enough effect in the repeat runs; inconclusive = weak or mixed curves; inactive = no such curve, though single readings can be large; an effect the other way counts as inactive or inconclusive.

What was measured:
[1] = qHTS assay for small molecules that induce genotoxicity in human embryonic kidney cells expressing luciferase-tagged ATAD5 (AID 651632); also: nearly all actives have a fitted effect of over 15% in size
Outline: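 Cells were seeded at 2,000 per well, dosed with compound, and incubated 16 hr at 37C in 5% CO2. Luciferase activity was then quantified after a 30 min room-temperature incubation with Amplite.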

[2] = qHTS assay for small molecule agonists of the p53 signaling pathway - cell viability (AID 651633; calls by dose curve;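 also: p53RE-bla HCT reporter cells with a stable beta-lactamase p53 reporter; series mostly up to about 83 µM; nearly all actives have a fitted effect of over 30% in size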)
Outline: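 Viability counter-read: CellTiter-Glo luminescence (30 min, room temperature) in the same p53RE-bla plates. These plates had been exposed to compounds for 16 h at 37 C.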

[3] = qHTS assay for small molecules that induce genotoxicity in human embryonic kidney cells expressing luciferase-tagged ATAD5 - cell viability (AID 651634; calls by dose curve; also: nearly all actives have a fitted effect of over 25% in size)
Outline: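 Cells (HEK293T, luciferase-tagged ATAD5) are seeded at 2,000 per well, dosed with compound or DMSO vehicle, and incubated 15.5 hr at 37C and 5% CO2. CellTiter-Fluor is added for 30 min before fluorescence is measured.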

[4] = qHTS assay for small molecule disruptors of the mitochondrial membrane potential - cell viability (AID 720634; calls by dose curve;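 also: human HepG2 liver cancer cells; series mostly up to about 83 µM; nearly all actives have a fitted effect of over 20% in size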)
Outline: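 Cytotoxicity was measured by ATP quantitation in HepG2 wells that had first been treated with compound for 1 hr and stained with m-MPI dye; CellTiter-Glo incubation was 30 min at room temperature.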

[5] = qHTS assay for small molecule disruptors of the mitochondrial membrane potential (AID 720635); also: potency is read from the fitted curve at half-maximal effect
Outline: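 Mitochondrial membrane potential tracked with Mito-MPS dye, red aggregates (ex 540/em 590 nm) against green monomers (ex 490/em 535 nm). Compound treatment 1 hr at 37C, dye 30 min in HepG2.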

[6] = qHTS assay to test for compound auto fluorescence at 590 nm (red) in HepG2 cells (AID 720674)
Outline: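 Red autofluorescence (Ex/Em 540/590 nm, Rose Bengal sodium equivalents) was measured in HepG2 cells, 2,000 per well in MEM plus 10% FBS, plated overnight at 37 C. Readings were taken 1 hr after adding 23 nL compound or DMSO, at 37 C and 5% CO2.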

[7] = qHTS assay to test for compound auto fluorescence at 460 nm (blue) in HEK293 cells (AID 720678)
Outline: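 Blue read-out at excitation 405 nm and emission 460 nm follows overnight compound exposure of HEK293 cells at 37C in 5% CO2. Activity is given as auto fluorescence equivalency to triamterene.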

[8] = qHTS assay to test for compound auto fluorescence at 590 nm (red) in HEK293 cells (AID 720679)
Outline: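 Red channel, Ex/Em 540/590nm; signal expressed as equivalency to Rose Bengal sodium. HEK293, 2,000 cells/well, 10% dialyzed FBS; 23 nL compound pinned after 4-5 hr attachment; overnight 37C/5% CO2 before reading.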

[9] = qHTS assay to test for compound auto fluorescence at 535 nm (green) in HepG2 cells (AID 720675)
[10] = qHTS assay for small molecule agonists of the p53 signaling pathway (AID 651631; calls by dose curve; also: nearly all actives have a fitted effect of over 15% in size)
Outline: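 Quantitative high-throughput format: 4,000 p53RE-bla HCT-116 cells/well, 5 h pre-incubation, 16 h compound exposure at 37 °C, 2 h room-temperature substrate step, fluorescence intensity measured.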

Measured: Potency

CCCCCCCCCl
not listed: [9] | [10]
inactive: all other assays above

CCOP(OCC)OCC
not listed: [9] | [10]
inactive: all other assays above

Clc1ccccc1Cl
not listed: [7] | [9] | [10]
inactive: all other assays above

CCCN(CCC)N=O
not listed: [10]
inactive: all other assays above

Cc1[nH]c(=O)n(C(C)(C)C)c(=O)c1Cl
not listed: [10]
inactive: all other assays above

c1ccc2c(c1)oc1ccccc12
not listed: [9] | [10]
inactive: all other assays above

Nc1ccc(Oc2ccc(N)cc2)cc1
not listed: [7] | [10]
inactive: all other assays above

CCC[N+](=O)[O-]
not listed: [4] | [9]
inactive: all other assays above

COP(N)(=O)SC (stereo not given)
not listed: [4] | [9]
inactive: all other assays above

CN=C=S
not listed: [10]
inactive: all other assays above

CN(C)CCO
not listed: [4] | [7]
inactive: all other assays above

CCCCCCCCCCCC#N
not listed: [9] | [10]
inactive: all other assays above

O=c1[nH]c(=O)[nH]c(=O)[nH]1
not listed: [4] | [7] | [9]
inactive: all other assays above

O=S(=O)(c1ccc(O)cc1)c1ccc(O)cc1
not listed: [4] | [5]
inactive: all other assays above

Cc1ccc([N+](=O)[O-])cc1C
47.7 µM (active) and inactive: [5]
not listed: [10]
inactive: all other assays above

c1ccc(-c2ccccc2)cc1
not listed: [9] | [10]
inactive: all other assays above

CCCC1COC(Cn2cncn2)(c2ccc(Cl)cc2Cl)O1 (stereo not given)
not listed: [4] | [5]
inactive: all other assays above

CN(N=O)c1ccccc1
not listed: [7] | [10]
inactive: all other assays above

ClCc1cccnc1
not listed: [7] | [10]
inactive: all other assays above

CC(C)=C[C@@H]1[C@@H](C(=O)OCc2coc(Cc3ccccc3)c2)C1(C)C
active: [5] 23.7 µM
not listed: [10]
inactive: all other assays above

O=C(NC(=O)c1c(F)cccc1F)Nc1cc(Cl)c(OC(F)(F)C(F)C(F)(F)F)cc1Cl (stereo not given)
active: [5] 5.31 µM and 7.7 µM
not listed: [4] | [9]
inactive: all other assays above

CC1C=[C-]C=C1.[C-]#[O+].[C-]#[O+].[C-]#[O+].[Mn]
not listed: [9] | [10]
inactive: all other assays above

CCN(CC)c1ccccc1
not listed: [4] | [5] | [7]
inactive: all other assays above

Nc1ccc(Br)cc1
not listed: [7] | [9] | [10]
inactive: all other assays above

BrCCBr
not listed: [4] | [10]
inactive: all other assays above

c1ccc2c(c1)Oc1ccccc1O2
not listed: [4] | [10]
inactive: all other assays above

Oc1ccccc1Cl
inactive: [1] | [2] | [3] | [5] | [6] | [8]

CCN(CC)CCO
not listed: [4] | [10]
inactive: all other assays above

O=NN1CCCC1
not listed: [4] | [7] | [10]
inactive: all other assays above

OCCN(CCO)CCO
inactive: [3] | [6] | [9] | [8]

CC(=O)C=C(C)C
inactive: [1] | [3] | [5] | [6] | [9] | [8]

C[C@]12CC[C@H]3[C@@H](CC[C@@]45O[C@@H]4C(O)=C(C#N)C[C@]35C)[C@@H]1CC[C@@H]2O
not listed: [5] | [9] | [10]
inactive: all other assays above

Cc1ccc(N)cc1Cl
not listed: [4] | [10]
inactive: all other assays above

Cn1cc(-c2ccccc2)c(=O)c(-c2cccc(C(F)(F)F)c2)c1
not listed: [4] | [7] | [10]
inactive: all other assays above

C=CC(N)=O
inactive: [2] | [5] | [6] | [9] | [8]

CCCCN(CCCC)SN(C)C(=O)Oc1cccc2c1OC(C)(C)C2
active: [5] 62.1 µM
not listed: [2] | [10]
inactive: all other assays above

CC(Oc1ccc(Cl)cc1Cl)C(=O)O (stereo not given)
inactive: [1] | [2] | [3] | [6] | [8]

CCOP(=S)(OCC)Oc1cnc2ccccc2n1
inactive: [1] | [2] | [3] | [6] | [9] | [8]

C1CN2CCN1CC2
inactive: [1] | [2] | [3] | [6] | [9] | [8]

Clc1cccc(Cl)c1Cl
inactive: [2] | [3] | [5] | [6] | [7] | [8]

c1ccc(OP(Oc2ccccc2)Oc2ccccc2)cc1
not listed: [4] | [5] | [10]
inactive: all other assays above

O=c1ccc(=O)[nH][nH]1
not listed: [1] | [10]
inactive: all other assays above

CCC(C)(CC)c1cc(NC(=O)c2c(OC)cccc2OC)on1
active: [5] 27.4 µM and 20.9 µM
not listed: [2] | [10]
inactive: all other assays above

O=NN1CCCCCCC1
not listed: [4] | [7] | [10]
inactive: all other assays above

O=c1[nH]c2ccccc2c(=O)o1
not listed: [4] | [10]
inactive: all other assays above

CCCCN(CC)C(=O)SCCC
inactive: [1] | [2] | [3] | [5] | [6] | [8]

CN1C(=O)CN=C(c2ccccc2)c2cc(Cl)ccc21
inactive: [2] | [3] | [5] | [6] | [7] | [8]

COc1ccc2c3c1O[C@H]1[C@@H](O)C=C[C@H]4[C@@H](C2)N(C)CC[C@@]341
inactive: [1] | [2] | [3] | [6] | [9] | [8]

CC(C)OC(=O)Nc1cccc(Cl)c1
active: [5] 47.9 µM and 24.3 µM
not listed: [4] | [9] | [10]
inactive: all other assays above

CCC12COCN1COC2
not listed: [5] | [7] | [10]
inactive: all other assays above

C#CCN(C)[C@H](C)Cc1ccccc1
inactive: [1] | [2] | [3] | [5] | [6] | [8]

CN(C)N=O
not listed: [4] | [10]
inactive: all other assays above

[O-][Cl+2]([O-])O
inactive: [2] | [4] | [5] | [6] | [9] | [8]

CCNc1nc(NC(C)C)nc(SC)n1
not listed: [4] | [5] | [10]
inactive: all other assays above

CCCN(CCC)c1c([N+](=O)[O-])cc(C(F)(F)F)cc1[N+](=O)[O-]
not listed: [5] | [9] | [10]
inactive: all other assays above

O=Cc1cccc(Oc2ccccc2)c1
inactive: [1] | [3] | [6] | [9] | [7] | [8]

CC(C)(C)OOC(C)(C)C
not listed: [4] | [10]
inactive: all other assays above

CC(C#N)CCC#N (stereo not given)
not listed: [4] | [5] | [10]
inactive: all other assays above

CN(C)[C@@H]1C(=O)C(C(N)=O)=C(O)[C@@]2(O)C(=O)C3=C(O)c4c(O)cccc4[C@@](C)(O)[C@H]3C[C@@H]12
inactive: [2] | [3] | [4] | [6] | [9] | [8]

COC(=O)c1ccccc1N
inactive: [2] | [3] | [4] | [5] | [6] | [8]
